From ChEMBL document CHEMBL3433997, “St. Jude Leishmania screening dataset” (2016)
“And” between values parts separate entries of the source, which are not always exact repeats. Equal values may be shown once.

The molecules below were run against Glucose transporter (Leishmania mexicana) (UniProt O61059) (assay: ST_JUDE_LEISH: Cytotoxicity at 2uM final concentration against transgenic Leishmania Mexicana promastigotes LmGT2 that are glucose transport deficient and complemented with the L. Mexicana glucose transporter 2. Activity is measured by DNA content using SYBR green in vitro).
Format: functional

Compared with `Oc1ccc(Cl)cc1CN1CCC(CCOC(c2ccccc2)c2ccccc2)CC1`, `COc1cccc(CN2CCC(CCOC(c3ccccc3)c3ccccc3)CC2)c1O` is lower in inhibition: 7.84% for the first, -0.42% for the second.

First: O=C(NC1CCC(CN2CCC(c3c[nH]c4ccccc34)CC2)CC1)NC12CC3CC(CC(C3)C1)C2 (stereo not given)
Second: O=C(/C=C/C=C/c1ccccc1)NC1CCC(CN2CCC(c3c[nH]c4ccccc34)CC2)CC1 (stereo not given)
The inhibition of the first is lower: 1.41% for the first, 2.81% for the second.

Going from `Cc1nc(-c2ccc(-c3ccc(C(=O)Nc4ccc5c(c4)C4(CCNCC4)CO5)cc3)c(C)c2)no1` to `CN(c1cc(NC(=O)c2ccc(F)cc2)ccn1)C1CCN(Cc2cccc(C#N)c2)CC1`, the inhibition rises from 1.93% to 5.14%.

Compared with `COc1ccc(O)c(CN2CCN(c3cc(C)ccc3C)CC2)c1`, `CC[C@H]1CN2CC[C@H]1C[C@H]2[C@H](O)c1cc(-c2cccc(F)c2)nc2ccc(OC)cc12` is higher in inhibition: 2.89% for the first, 5.44% for the second.

Going from `COc1cc(C=CC(=O)N2CCC(CN3CCC(c4c[nH]c5ccccc45)CC3)CC2)ccc1O` to `COc1ccc(OC)c(C=CC(=O)NC2CCC(CN3CCC(c4c[nH]c5ccccc45)CC3)CC2)c1` (stereo not given), the inhibition falls from 6.97% to -0.07%.

Going from `Cc1csc(-c2ccc3[nH]cc(C4=CCN(C)CC4)c3c2)n1` to `Oc1ccc2[nH]cc(C3=CCN(CCc4ccccc4)CC3)c2c1`, the inhibition rises from 6.12% to 13.4%.

First: O=C(NC1CCC(CN2CCC(c3c[nH]c4ccccc34)CC2)CC1)C1(O)c2ccccc2-c2ccccc21 (stereo not given)
Second: O=C(NC1CCC(CN2CCC(c3c[nH]c4ccccc34)CC2)CC1)c1ccc(-c2cc(C(F)(F)F)ccc2Cl)o1 (stereo not given)
The inhibition of the first is lower: 2.03% for the first, 3.83% for the second.

First: NC1=NC2(CCCC2)N(c2ccc(Cl)cc2)C(N)=N1
Second: CN1CC[C@H](N(Cc2ccccc2F)c2ccc(C#N)c(Cl)c2)C1
The inhibition of the first is lower: 3.83% for the first, 4.63% for the second.

Compared with `FC(F)(F)c1ccc(NC(=S)N2CCC(CN3CCC(c4c[nH]c5ccccc45)CC3)CC2)cc1`, `O=S(=O)(NC1CCC(CN2CCC(c3c[nH]c4ccccc34)CC2)CC1)c1ccc(Cl)c(Cl)c1` (stereo not given) is lower in inhibition: 2.98% for the first, -2.55% for the second.

Compared with `COC(=O)c1ccc(CC(C)NCC(O)c2ccccc2Cl)cc1` (stereo not given), `COc1cccc(CC(C)NCC(O)c2cccc(Cl)c2)c1` (stereo not given) is higher in inhibition: 1.21% for the first, 1.92% for the second.

Compared with `CCCCCc1cc(O)c2c(c1)OC(C)(C)c1ccncc1-2`, `Cc1ccc2c(C3=CCN(CCCCC4(C)C(=O)Nc5ccccc54)CC3)c(C)[nH]c2c1` (stereo not given) is lower in inhibition: 3.5% for the first, -0.56% for the second.

First: Cc1c(C(=O)N[C@@H](C)c2ccccc2)c2cc(O)c(Br)cc2n1C1CCCCC1
Second: CC(C)CNCc1ccc(-c2cccc(CN(C(=O)NC3CCCCC3)C3CCN(Cc4ccccc4)CC3)c2)cc1
The inhibition of the first is higher: 3.33% for the first, 3.1% for the second.

First: CC[C@H]1CN2CC[C@H]1C[C@@H]2[C@@H](O)c1cc(Cl)nc2ccc(OC)cc12
Second: CC[C@H]1CN2CC[C@@H]1C[C@H]2[C@H](O)c1cc(N2CCC(CO)CC2)nc2ccc(OC)cc12
The inhibition of the first is higher: 8.37% for the first, 2.66% for the second.

Compared with `CCC1CN2CCc3cc(OC)c(OC)cc3C2CC1CC1NCCc2cc(OC)c(OC)cc21` (stereo not given), `CC[C@H]1CN2CC[C@H]1C[C@H]2[C@H](O)c1cc(N2CCC3CCCCC3C2)nc2ccc(OC)cc12` (stereo not given in full) is lower in inhibition: 93.1% for the first, 3.38% for the second.

Compared with `C=C[C@H]1CN2CC[C@H]1C[C@H]2[C@H](O)c1ccnc2ccccc12`, `CN(c1ccnc(Nc2ccc(CS(C)(=O)=O)cc2)n1)C1CCN(Cc2ccccc2)CC1` is lower in inhibition: 1.5% for the first, 1.21% for the second.

Going from `O=C(NC1CCC(CN2CCC(c3c[nH]c4ccccc34)CC2)CC1)c1cc(-c2cccc(Cl)c2)n(-c2ccc(Cl)cc2Cl)n1` (stereo not given) to `COC(=O)c1ccc(CC(C)NCC(O)c2cccc(C(F)(F)F)c2)cc1F` (stereo not given), the inhibition rises from 0.47% to 2.51%.

`NCC(=O)c1cc2c(cc1N)OCCO2` showed an inhibition of 3.9%.

In the case of `Cc1ccc2[nH]cc(C3CCN(CC4CCC(NC(=O)/C=C/c5ccc(Cl)c(Cl)c5)CC4)CC3)c2c1` (stereo not given), the inhibition is reported as -1.76% and 10.5%.
For `COc1cccc(/C=C/C(=O)NC2CCC(CN3CCC(c4c[nH]c5ccccc45)CC3)CC2)c1` (stereo not given), the inhibition was 3.07% and -2.7%.
In the case of `CC(=O)Nc1ccc2[nH]cc(C3CCN(CC4CCC(NC(=O)/C=C/c5ccc(Cl)c(Cl)c5)CC4)CC3)c2c1` (stereo not given), the inhibition is reported as 0.33% and -0.43%.
With `CCOc1ccc2nccc([C@@H](O)[C@@H]3C[C@@H]4CCN3C[C@@H]4CC)c2c1` the inhibition was 3.59% and -0.94%.
For `Cc1c(C)c2c(c(C)c1O)CC[C@](C)(C(=O)NC1CCC(CN3CCC(c4c[nH]c5ccccc45)CC3)CC1)O2` (stereo not given in full), the inhibition was -1.4% and -1.2%.
In the case of `O=C(/C=C/c1ccccc1Cl)NC1CCC(CN2CCC(c3c[nH]c4ccccc34)CC2)CC1` (stereo not given), the inhibition is reported as -3.81% and 6.89%.
For `O=C(/C=C/c1ccc(Cl)c(Cl)c1)NC1CCC(CN2CCC(c3c[nH]c4cc(C(F)(F)F)ccc34)CC2)CC1` (stereo not given), the inhibition was 12.7% and 2.07%.
